Reference: the supplement of paper PMC11732987, “Enantioselective OTUD7B fragment discovery through chemoproteomics screening and high-throughput optimisation” (Communications Chemistry, 2025)

Legend:
Test in all cases: log2 ratio of Biotin-Ahx-Ub-VS probe labelling (fragment/DMSO); higher = less target engagement (more negative = stronger competition), active = hit call of the paper (q ≤ 0.05, log2 ratio ≤ -1)
Conditions in all cases: compound concentration: 200 uM; treatment time: 3 h
USP19 = target: T1, USP19 (UniProt O94966)
T1 sequence (whole entry): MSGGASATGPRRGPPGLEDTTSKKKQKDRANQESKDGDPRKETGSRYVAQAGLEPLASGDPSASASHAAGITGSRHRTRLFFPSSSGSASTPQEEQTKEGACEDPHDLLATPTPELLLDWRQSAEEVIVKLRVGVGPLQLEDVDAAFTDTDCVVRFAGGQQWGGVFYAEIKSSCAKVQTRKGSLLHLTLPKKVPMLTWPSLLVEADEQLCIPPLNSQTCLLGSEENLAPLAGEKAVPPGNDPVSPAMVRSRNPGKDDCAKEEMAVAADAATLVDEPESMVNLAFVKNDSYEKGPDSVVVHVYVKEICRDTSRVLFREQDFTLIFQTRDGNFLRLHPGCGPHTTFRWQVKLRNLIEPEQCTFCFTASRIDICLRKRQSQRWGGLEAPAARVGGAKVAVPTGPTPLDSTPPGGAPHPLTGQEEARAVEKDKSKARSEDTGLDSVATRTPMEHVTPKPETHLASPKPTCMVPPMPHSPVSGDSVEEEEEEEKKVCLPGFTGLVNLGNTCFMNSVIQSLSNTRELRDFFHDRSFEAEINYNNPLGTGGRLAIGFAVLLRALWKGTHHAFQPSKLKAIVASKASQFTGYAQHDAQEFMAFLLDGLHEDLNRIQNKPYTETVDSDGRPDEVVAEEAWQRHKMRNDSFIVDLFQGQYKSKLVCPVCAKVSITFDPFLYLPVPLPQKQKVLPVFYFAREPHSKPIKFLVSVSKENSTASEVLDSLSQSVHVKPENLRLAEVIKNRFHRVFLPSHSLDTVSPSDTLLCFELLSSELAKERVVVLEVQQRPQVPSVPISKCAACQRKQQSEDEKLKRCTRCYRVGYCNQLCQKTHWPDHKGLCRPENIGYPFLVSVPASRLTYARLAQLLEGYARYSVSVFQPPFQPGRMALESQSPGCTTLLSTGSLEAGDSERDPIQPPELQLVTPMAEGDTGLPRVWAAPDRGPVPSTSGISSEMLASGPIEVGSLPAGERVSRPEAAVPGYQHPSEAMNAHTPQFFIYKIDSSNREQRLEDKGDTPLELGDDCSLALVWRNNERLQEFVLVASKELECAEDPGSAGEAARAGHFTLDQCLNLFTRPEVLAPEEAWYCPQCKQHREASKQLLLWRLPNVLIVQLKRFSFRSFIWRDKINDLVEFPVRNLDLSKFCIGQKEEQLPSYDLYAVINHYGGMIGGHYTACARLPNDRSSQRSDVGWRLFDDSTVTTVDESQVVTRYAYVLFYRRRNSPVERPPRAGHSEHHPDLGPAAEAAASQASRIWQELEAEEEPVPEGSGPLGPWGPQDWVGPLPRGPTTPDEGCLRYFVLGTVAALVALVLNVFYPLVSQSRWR
Summary of the method: (§1)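 Each value is an average log2 ratio of fragment to vehicle, tested by unpaired t-test. The underlying Spectronaut label-free quantities were global-median-normalised, and only proteins with ≥2 unique peptides were included. Triplicate HEK293T lysate samples (495 µg) were exposed to fragment at 200 µM or vehicle for 3 h, then to Biotin-Ahx-Ub-VS at 0.5 µM final for 1 h, before NeutrAvidin enrichment of labelled DUBs, LysC and trypsin digestion, and diaPASEF LC-MS/MS.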

USP22 = target: T2, USP22 (UniProt Q9UPT9)
T2 sequence (whole entry): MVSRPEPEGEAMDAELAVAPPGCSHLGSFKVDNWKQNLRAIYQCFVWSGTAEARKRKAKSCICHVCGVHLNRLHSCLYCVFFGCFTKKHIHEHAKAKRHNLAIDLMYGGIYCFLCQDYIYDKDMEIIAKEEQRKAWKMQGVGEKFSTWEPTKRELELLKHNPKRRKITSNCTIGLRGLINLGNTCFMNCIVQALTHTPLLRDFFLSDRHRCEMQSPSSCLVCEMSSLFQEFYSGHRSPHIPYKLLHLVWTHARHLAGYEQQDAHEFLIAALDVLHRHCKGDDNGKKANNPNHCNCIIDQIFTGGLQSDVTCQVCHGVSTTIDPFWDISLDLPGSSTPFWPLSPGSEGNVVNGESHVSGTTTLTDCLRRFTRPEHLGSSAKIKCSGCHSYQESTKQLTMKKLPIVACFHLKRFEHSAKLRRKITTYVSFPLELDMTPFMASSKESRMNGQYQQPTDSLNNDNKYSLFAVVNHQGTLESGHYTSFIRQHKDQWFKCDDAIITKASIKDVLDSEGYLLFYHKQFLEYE
Summary of the method: as §1

USP24 = USP24 (UniProt Q9UPU5)
Chain of USP24 (Q9UPU5 whole entry): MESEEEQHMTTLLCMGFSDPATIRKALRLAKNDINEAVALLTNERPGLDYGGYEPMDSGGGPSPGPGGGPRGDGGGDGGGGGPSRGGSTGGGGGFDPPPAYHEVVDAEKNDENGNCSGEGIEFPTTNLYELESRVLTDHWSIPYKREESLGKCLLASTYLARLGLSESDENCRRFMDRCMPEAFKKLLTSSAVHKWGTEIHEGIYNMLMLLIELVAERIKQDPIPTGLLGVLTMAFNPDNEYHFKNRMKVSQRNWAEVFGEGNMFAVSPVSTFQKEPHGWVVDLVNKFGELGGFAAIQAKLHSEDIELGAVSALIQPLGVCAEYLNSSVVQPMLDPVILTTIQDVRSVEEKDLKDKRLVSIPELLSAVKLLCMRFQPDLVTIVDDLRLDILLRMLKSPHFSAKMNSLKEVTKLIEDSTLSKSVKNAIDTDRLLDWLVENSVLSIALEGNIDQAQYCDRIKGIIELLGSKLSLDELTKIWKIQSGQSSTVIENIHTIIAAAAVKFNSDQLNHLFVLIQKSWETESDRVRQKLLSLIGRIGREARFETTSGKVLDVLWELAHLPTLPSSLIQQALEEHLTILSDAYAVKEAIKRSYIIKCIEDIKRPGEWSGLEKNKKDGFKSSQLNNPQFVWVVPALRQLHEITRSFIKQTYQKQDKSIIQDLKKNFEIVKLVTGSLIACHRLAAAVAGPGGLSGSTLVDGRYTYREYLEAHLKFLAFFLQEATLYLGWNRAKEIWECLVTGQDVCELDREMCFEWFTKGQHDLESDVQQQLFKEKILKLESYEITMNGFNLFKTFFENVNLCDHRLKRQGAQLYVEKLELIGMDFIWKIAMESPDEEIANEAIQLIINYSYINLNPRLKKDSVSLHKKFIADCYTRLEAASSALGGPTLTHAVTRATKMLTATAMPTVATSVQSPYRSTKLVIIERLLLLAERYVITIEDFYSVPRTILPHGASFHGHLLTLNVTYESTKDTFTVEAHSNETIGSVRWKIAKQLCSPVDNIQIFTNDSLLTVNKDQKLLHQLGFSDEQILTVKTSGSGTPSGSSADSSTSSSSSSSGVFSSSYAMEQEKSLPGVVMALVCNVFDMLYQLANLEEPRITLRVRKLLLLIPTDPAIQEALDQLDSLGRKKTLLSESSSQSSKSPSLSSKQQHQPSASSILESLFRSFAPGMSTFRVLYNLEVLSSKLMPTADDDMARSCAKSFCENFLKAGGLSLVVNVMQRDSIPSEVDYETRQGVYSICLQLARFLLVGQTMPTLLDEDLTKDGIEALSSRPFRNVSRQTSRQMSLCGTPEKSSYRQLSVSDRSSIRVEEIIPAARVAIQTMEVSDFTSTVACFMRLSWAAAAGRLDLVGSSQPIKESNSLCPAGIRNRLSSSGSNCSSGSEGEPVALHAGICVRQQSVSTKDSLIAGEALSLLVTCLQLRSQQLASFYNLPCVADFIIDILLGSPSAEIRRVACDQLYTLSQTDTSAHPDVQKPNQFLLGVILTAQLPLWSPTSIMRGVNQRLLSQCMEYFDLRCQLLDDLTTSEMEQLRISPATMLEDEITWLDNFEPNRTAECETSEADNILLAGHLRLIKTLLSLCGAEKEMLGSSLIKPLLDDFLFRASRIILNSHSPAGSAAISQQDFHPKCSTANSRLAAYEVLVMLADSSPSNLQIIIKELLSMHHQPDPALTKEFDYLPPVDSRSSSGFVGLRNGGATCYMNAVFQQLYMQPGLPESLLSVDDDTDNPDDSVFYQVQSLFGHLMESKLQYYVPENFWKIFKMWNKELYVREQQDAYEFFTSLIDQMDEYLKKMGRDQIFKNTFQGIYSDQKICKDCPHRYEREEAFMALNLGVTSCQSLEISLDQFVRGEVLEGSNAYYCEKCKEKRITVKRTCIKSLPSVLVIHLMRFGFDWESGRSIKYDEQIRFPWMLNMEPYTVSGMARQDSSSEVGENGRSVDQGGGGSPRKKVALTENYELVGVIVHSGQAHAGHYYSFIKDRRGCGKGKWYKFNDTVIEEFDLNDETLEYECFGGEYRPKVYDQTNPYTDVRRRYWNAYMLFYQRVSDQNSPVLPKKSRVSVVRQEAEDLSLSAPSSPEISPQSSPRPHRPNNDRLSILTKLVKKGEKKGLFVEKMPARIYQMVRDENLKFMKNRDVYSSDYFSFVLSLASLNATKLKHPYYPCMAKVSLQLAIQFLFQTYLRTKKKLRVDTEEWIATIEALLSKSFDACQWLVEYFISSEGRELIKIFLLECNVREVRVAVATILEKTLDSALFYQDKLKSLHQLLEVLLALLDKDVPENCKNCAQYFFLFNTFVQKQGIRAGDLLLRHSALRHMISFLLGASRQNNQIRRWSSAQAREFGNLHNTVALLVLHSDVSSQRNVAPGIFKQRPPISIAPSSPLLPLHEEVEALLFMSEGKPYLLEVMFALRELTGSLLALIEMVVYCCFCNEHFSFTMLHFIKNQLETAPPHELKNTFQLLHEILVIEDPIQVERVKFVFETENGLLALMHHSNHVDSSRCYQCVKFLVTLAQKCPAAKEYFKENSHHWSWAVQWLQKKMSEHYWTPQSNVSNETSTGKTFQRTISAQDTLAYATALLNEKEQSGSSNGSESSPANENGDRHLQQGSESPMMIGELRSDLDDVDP
Summary of the method: as §1

USP25 = target: T3, USP25 (UniProt Q9UHP3)
T3 sequence (whole entry): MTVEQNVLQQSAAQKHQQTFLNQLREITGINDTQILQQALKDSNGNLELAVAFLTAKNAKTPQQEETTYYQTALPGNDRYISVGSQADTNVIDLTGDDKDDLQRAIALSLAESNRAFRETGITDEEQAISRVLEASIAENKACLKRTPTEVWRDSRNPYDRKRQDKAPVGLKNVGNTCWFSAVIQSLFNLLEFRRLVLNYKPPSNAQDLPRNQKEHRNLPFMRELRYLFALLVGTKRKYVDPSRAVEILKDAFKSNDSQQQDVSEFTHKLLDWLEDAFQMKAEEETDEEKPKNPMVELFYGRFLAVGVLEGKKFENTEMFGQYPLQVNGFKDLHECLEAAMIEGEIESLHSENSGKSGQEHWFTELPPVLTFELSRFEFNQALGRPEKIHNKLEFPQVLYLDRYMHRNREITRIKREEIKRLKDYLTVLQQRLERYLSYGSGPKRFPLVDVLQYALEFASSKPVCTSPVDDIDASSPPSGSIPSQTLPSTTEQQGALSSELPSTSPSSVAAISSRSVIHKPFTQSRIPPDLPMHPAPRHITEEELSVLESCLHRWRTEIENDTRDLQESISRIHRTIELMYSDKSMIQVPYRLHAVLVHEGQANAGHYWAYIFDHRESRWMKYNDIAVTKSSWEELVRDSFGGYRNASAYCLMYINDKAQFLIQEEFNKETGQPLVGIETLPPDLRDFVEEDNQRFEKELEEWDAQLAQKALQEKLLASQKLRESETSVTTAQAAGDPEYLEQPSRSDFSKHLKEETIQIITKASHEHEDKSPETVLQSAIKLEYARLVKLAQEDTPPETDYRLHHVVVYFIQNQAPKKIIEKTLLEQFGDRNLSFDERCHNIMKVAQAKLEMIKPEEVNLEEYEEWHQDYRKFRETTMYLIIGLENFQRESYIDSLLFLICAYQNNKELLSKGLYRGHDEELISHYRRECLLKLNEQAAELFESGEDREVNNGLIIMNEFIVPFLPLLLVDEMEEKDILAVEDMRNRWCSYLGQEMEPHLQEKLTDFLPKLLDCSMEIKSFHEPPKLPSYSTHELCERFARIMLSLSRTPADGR
Summary of the method: as §1

USP28 = target: T4, USP28 (UniProt Q96RU2)
T4 sequence (whole entry): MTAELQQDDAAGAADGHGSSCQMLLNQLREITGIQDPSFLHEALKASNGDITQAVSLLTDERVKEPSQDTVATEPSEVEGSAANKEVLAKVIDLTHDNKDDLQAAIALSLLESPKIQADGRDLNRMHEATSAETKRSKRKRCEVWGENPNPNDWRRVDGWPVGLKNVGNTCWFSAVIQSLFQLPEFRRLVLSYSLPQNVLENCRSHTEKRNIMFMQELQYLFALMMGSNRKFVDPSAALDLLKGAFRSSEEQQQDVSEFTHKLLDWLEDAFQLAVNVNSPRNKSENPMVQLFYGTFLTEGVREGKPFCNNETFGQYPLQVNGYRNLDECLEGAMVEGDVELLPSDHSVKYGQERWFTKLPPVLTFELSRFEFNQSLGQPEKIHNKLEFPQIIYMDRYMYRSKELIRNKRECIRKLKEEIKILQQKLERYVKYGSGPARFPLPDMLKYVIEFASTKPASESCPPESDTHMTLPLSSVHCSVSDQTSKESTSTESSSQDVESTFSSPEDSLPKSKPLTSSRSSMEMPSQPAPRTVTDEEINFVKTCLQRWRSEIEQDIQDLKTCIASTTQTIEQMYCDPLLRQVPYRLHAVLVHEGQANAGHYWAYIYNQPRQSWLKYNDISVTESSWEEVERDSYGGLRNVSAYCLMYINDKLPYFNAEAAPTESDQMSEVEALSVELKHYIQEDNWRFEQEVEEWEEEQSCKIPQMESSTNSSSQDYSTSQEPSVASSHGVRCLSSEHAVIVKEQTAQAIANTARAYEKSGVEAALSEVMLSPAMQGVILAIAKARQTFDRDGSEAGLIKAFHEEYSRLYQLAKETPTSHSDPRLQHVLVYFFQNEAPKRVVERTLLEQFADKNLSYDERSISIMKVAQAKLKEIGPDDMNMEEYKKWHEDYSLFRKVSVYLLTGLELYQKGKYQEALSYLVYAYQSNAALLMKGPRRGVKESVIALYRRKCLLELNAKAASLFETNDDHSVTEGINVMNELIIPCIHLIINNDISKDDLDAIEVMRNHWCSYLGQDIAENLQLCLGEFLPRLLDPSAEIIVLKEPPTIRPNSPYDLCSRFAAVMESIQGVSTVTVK
Summary of the method: as §1

Measured: log2 ratio of Biotin-Ahx-Ub-VS probe labelling

O=C(CCl)N1CCc2ccccc2C(O)C1 (stereo not given)
inactive: USP19 -0.315 | USP22 -0.345 | USP24 -0.483 | USP25 -0.343 | USP28 -0.698
